Growth data for 40 molecules are collected here from PubChem BioAssay (NCI).

The panel holds about 83,000 compounds, 20% with a hit somewhere; the sample as a whole holds those more often.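 Single-dose data. Exposure time 48 hours. Values below 10 considered active.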 A number with no mark means an inactive call. Calls of active or inactive are those of the source.

This experiment deals with NCI-H460 lung. The experiment can be described thus: NCI-60 one-dose screen, 48 h (100 = growth as untreated, 0 = no growth, -100 = all killed). The following applies: 10 µM unless noted. As to the method: Growth inhibition of the NCI-H460 human Non-Small Cell Lung tumor cell line is measured as a screen for anti-cancer activity. Cells are grown in 96 well plates and exposed to the test compound for 48 hours. Compounds are tested at a single concentration, which is 10^-5 M for most compounds. The reported endpoint is percent growth (GI% or GIPRCNT), where numbers from 0 - 100% represent growth inhibition, and numbers from -100% - 0 represent cell death. For example, a value of 40 represents 60% growth inhibition. A value of 0 means no net growth occurred over the course of the experiment. A value of -40 indicates 40% of cells at the beginning of the experiment died by the end of the experiment. A value of -100 means all cells are dead at the end of the experiment.
NCI-60 Human Tumor Cell Lines Screen was performed using the standard one-dose NCI protocol, which is described in more detail at https://dtp.cancer.gov/discovery_development/nci-60/default.htm.
Compounds with GIPRCNT values below 10 were considered active. Activity score was based on GIPRCNT using the following formula: […]
Score is 0 for GIPRCNT values of 100 or above, 50 for GIPRCNT values of 0, and 100 for GIPRCNT values of -100.
Turning to `CC(C)(c1ccccc1)c1cc(O)c(C(C)(C)c2ccccc2)cc1O`, the growth was 21.9%.
Under `COc1ccc(/C(C)=N/NC(=O)c2ccc(S(C)(=O)=O)cc2)cc1OC` stands 108%.
As for `COC(=O)c1ccc2c(c1)nc(-c1ccc(Cl)cc1)n2-c1cc(C(C)(C)C)[nH]n1`, the growth was 45.1%.
As to `O=C(c1ccccc1)C1OC1C(=O)c1ccccc1` (stereo not given), the growth was 64.1%.
The figure for `C#C[C@]1(O)CC[C@H]2[C@@H]3CC=C4c5sc(-c6cccc(Br)c6)nc5CC[C@]4(C)[C@H]3CC[C@@]21C` is 78.1%; for `O=C1OCC2=C1C(c1ccccc1)c1cc3c(cc1N2CCO)OCO3` (stereo not given) it is -3.16% (active); for `O=C1/C=C/[C@@H](O)[C@@H]2C[C@@H](O)C[C@H]2/C=C/CCC[C@H]([C@@H](O)CO)O1` it is 115%.
Consider `Clc1cc(Cl)cc(-c2cnc3nonc3n2)c1`, for which the growth is 106%.
On to `O=C1CCCN1C(O)CCN(Cc1ccccc1)Cc1ccc(Cl)cc1` (stereo not given), for which the growth is 105%.
Turning to `COc1ccc2c(c1)C1=NN(C(=O)CO)[C@H](c3ccc(OC(F)(F)F)cc3)[C@@H]1CC2`, the growth is 103%.
Under `COc1ccc(NC(=O)c2sc3c(=O)[nH]c(C(F)(F)F)nc3c2C)cc1` stands 115%.
As to `COc1ccc(/C(C)=N/NC(=O)CSc2nc3ccccc3c(=O)n2CCc2ccc(S(N)(=O)=O)cc2)cc1`, the growth was -29.5% (active).
On to `O=C1Nc2ccccc2/C1=C\c1nc(C2CCN(S(=O)(=O)c3ccc(F)cc3)CC2)n2ccccc12`, for which the growth was 65%.
For `CC(C)(C)c1ccc(C(=O)Nc2sc3cc(O)ccc3c2C(N)=O)cc1`, the growth is 51.2%.
The figure for `CCc1c(C)c2ccc(O)c(-c3cc(-c4ccccc4)c(C#N)c(=O)[nH]3)c2oc1=O` is 112%; for `CCOC(=O)Cc1cc(Br)c(OCc2ccccc2)c(Br)c1` it is 114%; for `NC(=O)c1ccc[n+](Cc2ccccc2)c1` it is 108%.
For the molecule `COc1ccc(-c2cc(C(=O)Nc3ccc(C)cc3)nc3[nH]c(=O)sc23)cc1`, the growth is 68.8%.
Turning to `CCOC(=O)C#Cc1c(C(=O)OCC)nnn1[C@@H]1O[C@H](COC(C)=O)[C@@H](OC(C)=O)[C@H]1OC(C)=O`, the growth was 108%.
Under `O=C(NCCN1CCCCC1)n1cc(-c2ccncc2)c(-c2ccc(Cl)c(O)c2)n1` stands 91.5%; under `O=C(N/N=C/c1ccccc1O)c1ccncc1`, 25.7%; under `c1ccc(-c2ccc(-c3ccccc3)[nH]2)cc1`, 103%.
`CCN(CC)c1ccc(/C=N/NC(=O)C[N+](C)(C)C)cc1`: the growth is 110%.
For the molecule `NC(N)=N/N=C/c1cccc(Cl)c1Cl`, the growth was 64.2%.
With `CN1CCCN(CCNc2nccc(-c3c(-c4cccc(O)c4)nc4sccn34)n2)S1(=O)=O`, the growth is 40.2%.
As to `CN(C)N1C(=O)c2c(Cl)c(Cl)c(Cl)c(Cl)c2C1=O`, the growth is 110%.
Take `CCN(CC)CC(=O)Nc1c(C)cc(C(=O)NN)cc1C`: the growth was 105%.
As for `CCn1c(=O)c(C(=O)NCCCO)c(O)c2ccccc21`, the growth is 111%.
As to `CC(C)(C)c1nn(-c2ccccc2)c2c1C(=O)CSC(c1ccccc1Cl)N2` (stereo not given), the growth was 22.4%.
For `S=C(Nc1ccc(Cl)cc1)Nc1ccc(Cl)cc1` (tested in a mixture with another compound), the growth was -17.4% (active).
On to `Clc1ccccc1CNc1c2ccccc2nc2ccccc12`, for which the growth was 8.83% (active).
As to `COc1ccc(/C=C(\C#N)c2cc(OC)c(OC)c(OC)c2)cc1`, the growth is 7.57% (active).
`CN(C)CCNC(=O)n1cc(-c2ccncc2)c(-c2cc(O)cc(Cl)c2)n1`: the growth was 93.5%.
As to `O=C(CC(=O)C(F)(F)C(F)(F)C(F)(F)F)c1cc2ccccc2o1`, the growth is 110%.
On to `CC(=O)Oc1c(Cl)c(Cl)c(Cl)c(Cl)c1Cl`, for which the growth was 105%.
With `CC(CN1CCN(CC(C)Nc2ccnc3cc(Cl)ccc23)CC1)Nc1ccnc2cc(Cl)ccc12` (stereo not given), the growth is -30.4% (active).
On to `COc1cc(NCCC2CCCCN2)c2ncccc2c1OC` (stereo not given), for which the growth was 80.3%.
As for `CCOC(=O)c1cc(N)nc2ccccc12`, the growth is 96.3%.
`c1coc(CNc2c3ccccc3nc3ccccc23)c1`: the growth is 56.5%.
Take `O=C(CSc1nc2c(n1Nc1ccccc1)-c1ccccc1SC2)Nc1nccs1`: the growth is 99.4%.
